For orientation: viability means a read-out of living cells in per cent, often relative to untreated cells.

Results filed as inconclusive are left out. Calls of active or inactive are those of the source. Unless noted, calls follow the shape of the dose curve; as a rule, active = well fitted cell-killing curve with a large enough effect; inconclusive = small, poorly fitted or top-dose-only effect, or effect the other way; inactive = no such curve, though single readings can be large or run the other way.

Test [1] is described as follows: Quantitative High-Throughput drug screen in 47 multiple myeloma cell lines against the NCATS MIPE library collection: OCIMY5_PLB cell viability assay (AID 1918988). Also: nearly all actives have a fitted effect of over 65% in size. Also: potency is read from the fitted curve at half-maximal effect. A digest of the protocol: (§1)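 500 cells/well; MIPE 4.0 drugs pin-transferred; 48 h, 37C, 5% CO2. CellTiter-Glo, 5 min RT, luminescence. Controls: DMSO 100%, media 0%.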
A short description of test [2]: Quantitative High-Throughput drug screen in 47 multiple myeloma cell lines against the NCATS MIPE library collection: OPM1_PLB cell viability assay (AID 1918989). Also: nearly all actives have a fitted effect of over 40% in size. Also: potency is read from the fitted curve at half-maximal effect. The essentials:
as §1

A short description of test [3]: Quantitative High-Throughput drug screen in 47 multiple myeloma cell lines against the NCATS MIPE library collection: U266_ATCC cell viability assay (AID 1919864). Also: nearly all actives have a fitted effect of over 35% in size. Also: potency is read from the fitted curve at half-maximal effect. A digest of the protocol: as §1
The nature of test [4]: Quantitative High-Throughput drug screen in 47 multiple myeloma cell lines against the NCATS MIPE library collection: XG1_PLB cell viability assay (AID 1919866). Also: nearly all actives have a fitted effect of over 35% in size. The essentials: as §1
The nature of test [5]: Quantitative High-Throughput drug screen in 47 multiple myeloma cell lines against the NCATS MIPE library collection: PE2_PLB cell viability assay (AID 1919869). Also: nearly all actives have a fitted effect of over 35% in size. Also: potency is read from the fitted curve at half-maximal effect. The essentials: as §1
Test [6] in a line: Quantitative High-Throughput drug screen in 47 multiple myeloma cell lines against the NCATS MIPE library collection: RPMI8226_ATCC cell viability assay (AID 1919871). Also: nearly all actives have a fitted effect of over 30% in size. Also: potency is read from the fitted curve at half-maximal effect. The essentials:
as §1

Test [7] is described as follows: Quantitative High-Throughput drug screen in 47 multiple myeloma cell lines against the NCATS MIPE library collection: OPM2_DSMZ cell viability assay (AID 1919872). Also: nearly all actives have a fitted effect of over 30% in size. Also: potency is read from the fitted curve at half-maximal effect. A digest of the protocol: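 CellTiter-Glo ATP luminescence gave viability after 48 h compound treatment at 37C of 500 multiple myeloma cells per well. Normalisation used DMSO-only wells as 100% and media-only wells as 0% viability; primary qHTS of approved and investigational drugs.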

The nature of test [8]: Quantitative High-Throughput drug screen in 47 multiple myeloma cell lines against the NCATS MIPE library collection: KMS11_JCRBsus cell viability assay (AID 1919873). Also: nearly all actives have a fitted effect of over 50% in size. Also: potency is read from the fitted curve at half-maximal effect. A digest of the protocol:
as §1

Test [9] is described as follows: Quantitative High-Throughput drug screen in 47 multiple myeloma cell lines against the NCATS MIPE library collection: KMS28BM_JCRB cell viability assay (AID 1919874). Also: nearly all actives have a fitted effect of over 35% in size. Also: potency is read from the fitted curve at half-maximal effect. The essentials:
as §1

Test [10] is described as follows: qHTS drug screen for cell cycle checkpoint inhibitors in PARPi-resistant BRCA-mutant ovarian cancer cell lines. (AID 1963452; calls by dose curve). To be noted: PEO1/OlaR viability, CellTiter-Glo luminescence, 96 h, stronger effect = lower value. The essentials: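 PEO1, PEO4 and PEO1/OlaR ovarian cancer cells, 600 per well, exposed 96 h at 37C to a dilution series. Viability read by CellTiter-Glo luminescence, normalized to DMSO and empty wells; activity summarized as Z-AUC.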
(In general: qHTS replaces the single test concentration by a dilution series.)

A short description of test [11]: Quantitative High-Throughput drug screen in 47 multiple myeloma cell lines against the NCATS MIPE library collection: SKMM1_PLB cell viability assay (AID 1919863). Also: nearly all actives have a fitted effect of over 35% in size. Also: potency is read from the fitted curve at half-maximal effect. To be noted: SKMM1 myeloma viability, CellTiter-Glo ATP, 48 h; viability: stronger effect = lower value. A digest of the protocol: as §1
Test [12] is described as follows: Quantitative High-Throughput drug screen in 47 multiple myeloma cell lines against the NCATS MIPE library collection: PCM6_Riken cell viability assay (AID 1919870). Also: nearly all actives have a fitted effect of over 30% in size. Also: potency is read from the fitted curve at half-maximal effect. The essentials:
as §1

Test [13] can be described thus: Quantitative High-Throughput drug screen in 47 multiple myeloma cell lines against the NCATS MIPE library collection: XG6_PLB cell viability assay (AID 1919865). Also: nearly all actives have a fitted effect of over 40% in size. Also: potency is read from the fitted curve at half-maximal effect. The essentials: as §1
Test [14] in a line: Quantitative High-Throughput drug screen in 47 multiple myeloma cell lines against the NCATS MIPE library collection: UTMC2_PLB cell viability assay (AID 1919868). Also: nearly all actives have a fitted effect of over 55% in size. To be noted: CellTiter-Glo ATP luminescence, 48 h; viability (% of DMSO control): at 45.8 µM (top of the series). A digest of the protocol:
as §1

The nature of test [15]: qHTS for identification of novel therapeutic agents for treatment of microphthalmiaassociated transcription factor (MiT) renal cell carcinoma (RCC) (AID 1963991). To be noted: CellTiter-Glo, 48 h, stronger effect = lower value. A digest of the protocol: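 Three TFE3-fusion RCC cell lines (UOK109, UOK124, UOK145), 500 cells/well, were exposed to the 1912-compound MIPE 4.0 library for 48 hours at 37 C. Viability was read by CellTiter-Glo luminescence, normalised to DMSO (100%) and empty wells (0%), with 11-concentration curve fits.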

The mark [16] stands for this setting: measured here: PEO1 parental Z-AUC.
[17] abbreviates: TFE3-RCC UOK109 viability, measured here: UOK109 Z-AUC.
Where [18] appears, read: TFE3-RCC viability, measured here: UOK124 Z-AUC.
Where [19] appears, read: TFE3-RCC viability, measured here: UOK145 Z-AUC.

For the compound `CN[C@@H]1Cc2cccc3[nH]c(=O)n(c23)C1`, in test [1], the Potency was 20900 nM (active). The Potency result in [2], in test [3], in test [4], in test [5], in [6] and in test [7] was “inactive” each time. Moreover, the Potency entry in [8] and in test [9] was “inactive” each time. Besides, the Z-AUC in test [10] is 1.45 (inactive); in [10] (setting [16]), 1.4; in test [10] (measured here: PEO4 Z-AUC) it was 1.34.
Consider `CCCCCC[C@H]1C(=O)O[C@H](C)[C@H](NC(=O)c2cccc(NC=O)c2O)C(=O)O[C@@H](C)[C@@H]1OC(=O)CC(C)C`, for which the Potency in [1] is 66.2 nM (active); in test [2] it was 148 nM (active); in [11], 5260 nM (active); in test [3], 372 nM (active); in [5] it was 209 nM (active); in test [12] it was 52.6 nM (active). The Potency in test [6] was 1050 nM (active); in [8], 74.3 nM (active); in test [9], 209 nM (active). The Z-AUC is -1.4 (inactive) in [10], -1.96 in test [10] (setting [16]) and -1.72 in test [10] (measured here: PEO4 Z-AUC).
On to `COc1ccc2c(c1)[C@]13CCCCC1C(C2)N(C)CC3` (stereo partly specified), for which the Potency result in test [1], in [2], in test [3], in [13], in [4] and in test [14] was “inactive” throughout. The Potency result in test [5], in test [12], in test [6], in [7] and in test [8] was “inactive” in each case. Moreover, the viability in test [11] was 120% (inactive). The z-score in [15] (setting [17]) was -0.129; in test [15] (setting [18]) it was 0.851; in [15] (setting [19]), 0.444.
With `CC(C)(C)[C@]1(O)C[C@@H]2OC(=O)C[C@@]23C(=O)O[C@@H]2OC(=O)[C@H](O)C213` (stereo partly specified), the Potency entry in [1], in test [2], in [3], in [12], in [6] and in test [7] was “inactive” each time. In addition, the Potency entry in test [8] and in test [9] was “inactive” each time.
In the case of `CC(C)[C@H]1C(=O)N[C@H](CO)Cc2c[nH]c3cccc(c23)N1C`, the Potency result in test [1], in test [3], in [4] and in test [8] was “inactive” in each case. For the same compound, the Potency was 372 nM (active) in test [2], 93.5 nM (active) in test [13], 264 nM (active) in [12] and 66.2 nM (active) in [7]. The Z-AUC in test [10] is 0.277 (inactive); in test [10] (setting [16]) it was -0.654; in test [10] (measured here: PEO4 Z-AUC) it was -0.578.
Turning to `C[C@@H]1CC[C@@]2(OC1)O[C@H]1C[C@H]3[C@@H]4CC=C5C[C@@H](O[C@@H]6O[C@H](CO)[C@@H](O[C@@H]7O[C@@H](C)[C@H](O)[C@@H](O)[C@@H]7O)[C@H](O)[C@@H]6O[C@@H]6O[C@@H](C)[C@H](O)[C@@H](O)[C@@H]6O)CC[C@]5(C)[C@@H]4CC[C@]3(C)[C@@H]1[C@H]2C`, the Potency in test [1] is 1660 nM (active); in test [2], 2960 nM (active); in [5] it was 4690 nM (active); in test [6], 2350 nM (active); in test [7], 2090 nM (active); in test [8], 2350 nM (active). Moreover, the Potency in test [9] is 2960 nM (active).
For the compound `C[C@]12COC(=O)C[C@@H]1CC[C@@H]1[C@H]2CC[C@@]2(C)[C@H]1CC[C@]2(C)O`, the Potency result in test [1], in [2], in test [3], in [5], in test [6] and in test [7] was “inactive” throughout. Moreover, the Potency result in [8] and in [9] was “inactive” each time. For the same compound, the z-score in test [15] (setting [17]) was found to be 0.93; in test [15] (setting [18]) it was 0.76; in [15] (setting [19]) it was 0.397.
